Measurements: publication PMC5540273 (PLoS ONE, 2017)

Experiments:
Conditions in all cases: concentration: 1 μM, replicates: in singlicate; n = 1
ASK2 = tested on: T1, ASK2
T1 construct: gene MAP3K6

AURKA = tested on: AURKA
AURKB = tested on: AURKB
AURKC = tested on: AURKC
AXL = tested on: AXL
BIKE = tested on: T2, BIKE
T2 construct: gene BMP2K

BLK = tested on: BLK
BMPR1A = tested on: BMPR1A
BMPR1B = tested on: BMPR1B
BMPR2 = tested on: BMPR2
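Note: KINOMEscan kinase panel screen.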

SMILES	%Inh (ASK2) [%]	%Inh (AURKA) [%]	%Inh (AURKB) [%]	%Inh (AURKC) [%]	%Inh (AXL) [%]	%Inh (BIKE) [%]	%Inh (BLK) [%]	%Inh (BMPR1A) [%]	%Inh (BMPR1B) [%]	%Inh (BMPR2) [%]
Cc1ccccc1CC(=O)N1CCc2cc(-c3cn(C)c4ncnc(N)c34)ccc21 [GSK2603346]	6	27	92	100	98.7	82	49	0	0	0
Cc1nn2c(=O)cc(N3CCO[C@H](C)C3)nc2n1Cc1cccc(Cl)c1Cl [GSK2373693]	0	35	17	6	4	17	17	35	0	35
COc1ccc(C)c(Nc2ccnc(Nc3ccc(-c4cnc[nH]4)cc3)n2)c1.Cl [GW784041]	0	20	8	56	0	37	59	70	99.9	0
COC(=O)Nc1nc2ccc(Oc3ccc(CC(=O)Nc4cc(C(F)(F)F)ccc4F)cc3)cc2[nH]1 [GW680903]	0	0	60	52	23	3	32	6	0	1
CN(C)c1ncnc2nc[nH]c12 [SKF-31736]	0	12	54	0	0	0	0	0	7	46
CN(C)CCOc1ccc(-c2cc(-c3ccc(Cl)c(O)c3)c(-c3ccncc3)[nH]2)cc1.Cl.Cl [SB-684387]	0	21	0	0	0	0	64	90.6	29	10
COc1cccc(-c2nc(-c3ccccc3)[nH]c2-c2ccncc2)c1 [SB-610250]	11	0	39	0	15	0	60	0	0	0
Cn1cc(-c2ccc3c(c2)CCN3C(=O)Cc2cc(F)cc(C(F)(F)F)c2)c2c(N)ncnc21 [GSK2635225]	0	20	56	54	94	23	40	0	0	0
CCn1cnc2c(NCc3ccccc3)ncnc21 [SKF-96418]	0	0	41	0	0	0	16	0	0	48
Cn1cc(-c2cnc(N)c3c(-c4ccc5c(c4)CCN5C(=O)Cc4ccccc4)csc23)cn1 [GSK2593074]	17	24	97.8	92.2	95.9	0	93	1	6	6
COc1cc(Nc2nccc(N3CCC(NS(=O)(=O)c4ccc(NC(C)=O)cc4)CC3)n2)cc(OC)c1OC [GSK1379825]	9	59	71	71	14	75	50	29	0	0
COc1cccc(NC(=O)NCCNc2ccnc(Nc3ccc(F)cc3)n2)c1 [GSK1379879]	0	19	40	45	3	14	18	0	0	5
COc1cccc(C2=C(Nc3cccc(O)c3)C(=O)NC2=O)c1 [SB-390771]	0	16	24	0	1	0	0	0	0	36
CCNC(=O)/C=C/c1n[nH]c2cc(Sc3ccccc3C(=O)NC)ccc12	0	86	97.4	84	76	48	7	12	30	1
COc1cc(Nc2ccnc3cc(-c4ccncc4)ccc23)cc(OC)c1OC.Cl [GW494610]	0	0	82	27	31	0	94.9	62	99	10
CN(C)CCNS(=O)(=O)c1ccc(-c2ccnc3[nH]ccc23)cc1 [GSK977620]	23	2	57	85	93.1	82	6	0	0	0
Cc1ccc(O)cc1Nc1ccnc2cc(-c3ccc(CN4CCCCC4)o3)ccc12 [GW557777]	0	0	0	15	0	4	99.7	61	99.9	0
COc1cccc(CC(=O)N2CCc3cc(-c4cn(C)c5ncnc(N)c45)ccc32)c1 [GSK2608899]	12	52	87	48	96.2	21	36	6	6	0
Nc1ncc(-c2ccc3nccc(-c4ccncc4)c3c2)cc1S(=O)(=O)N1CCCCC1 [GSK1693850]	0	59	31	35	52	14	0	0	0	0
CCNc1nccc(-c2c(-c3ccc(F)cc3)ncn2C2CCN(C)CC2)n1	0	0	0	8	0	13	3	0	0	0
Cc1ccc(C)c(NC(=O)Nc2ccc(C)c(-c3ccc(C(=O)Nc4ccncc4)cc3)c2)c1 [GSK1398473]	0	0	21	22	90	13	0	0	0	0
CC(C)c1nc(-c2ccc(F)c(NS(=O)(=O)c3c(F)cccc3F)c2)c(-c2ccnc(Nc3ccc(N4CCOCC4)nc3)n2)s1 [GSK1804250]	25	11	29	88	82	44	99.5	40	99.7	1

SMILES	%Inh (ASK2) [%]	%Inh (AURKA) [%]	%Inh (AURKB) [%]	%Inh (AURKC) [%]	%Inh (AXL) [%]	%Inh (BIKE) [%]	%Inh (BLK) [%]	%Inh (BMPR1A) [%]	%Inh (BMPR1B) [%]	%Inh (BMPR2) [%]
Fc1cc(Cl)ccc1Nc1ccnc2cc(-c3ccc(CN4CCOCC4)o3)ccc12 [GW560109]	8	89	35	35	40	21	94.4	18	62	0
Cc1cccc(Nc2nc(NCCN)ncc2C(N)=O)c1 [GSK1292139]	8	18	0	25	9	77	1	0	0	70
O=C(Nc1n[nH]c2nc(-c3ccccc3)ccc12)C1CC1 [SB-708999]	32	22	15	8	0	40	0	0	6	10
O=C(Nc1n[nH]c2nc(-c3ccccc3O)ccc12)C1CC1 [SB-711880]	34	31	81	6	18	41	0	0	0	8
Cl.Cl.NC(CNC(=O)c1cc(Br)c(-c2ccnc3[nH]ccc23)s1)c1ccccc1 (centres unmarked) [GSK1322949]	20	67	35	95.2	90.8	100	44	0	12	58
CNc1nccc(-c2ccc3c(N)n[nH]c3c2)n1 [GSK2206003]	0	8	0	46	0	94.1	54	7	71	6
Cl.Cl.NCC(NC(=O)c1cc(-c2cccnc2)c(-c2ccnc3[nH]ccc23)s1)c1ccccc1 (centres unmarked) [GSK1323434]	16	15	19	36	23	63	40	0	51	5
COc1cc(Nc2nccc(N3CCC(NC(=O)Nc4ccc5c(c4)OCO5)C3)n2)cc(OC)c1OC (centres unmarked) [GSK1379766]	12	86	69	90.1	0	74	0	0	0	30
N#CC1(c2cccc(C(=O)Nc3cccc(Oc4ccc5nc(NC(=O)C6CC6)sc5n4)c3)c2)CC1	3	0	57	48	62	1	95.2	0	0	0
CS(=O)(=O)c1cccc(CNc2nc(Nc3ccc4c(c3)CCC(=O)N4)ncc2C(F)(F)F)c1	0	97.8	96.7	71	23	82	0	0	0	39
CN1CCN(Cc2ccc(NC(=O)Nc3ccc(N(C)c4ccnc(Nc5ccc(CS(C)(=O)=O)cc5)n4)cc3)cc2)CC1.Cl [GW827654]	4	99.9	99.7	98.5	99.3	93.2	94.1	44	96.2	87
NCCC(NC(=O)c1cc(Br)c(-c2ccnc3[nH]ccc23)s1)c1ccccc1.O=C(O)C(F)(F)F.O=C(O)C(F)(F)F (centres unmarked) [GSK1307810]	11	87	13	99.7	76	100	0	0	0	52
COc1ccc(NC(=O)c2ccoc2)cc1-c1ccc(C(=O)NCC2CC2)cc1 [GW810437]	0	1	33	0	0	0	21	7	2	46
COC(=O)Nc1nc2ccc(Oc3ccc(NC(=O)Nc4cc(C(F)(F)F)ccc4F)cc3)cc2[nH]1.Cl [GW654607]	15	0	92.3	42	97.3	10	67	18	0	0
COc1ccc(C2=C(Nc3cccc(O)c3)C(=O)NC2=O)cc1 [SB-390766]	7	13	33	0	35	0	0	0	0	24
CC(C)c1nc(-c2cccc(NS(=O)(=O)c3c(F)cccc3F)c2)c(-c2ccnc(Nc3ccc(N4CCOCC4)nc3)n2)s1.Cl [GSK1723980]	20	41	42	50	74	19	99.8	67	99.7	0
Cc1ccc(NC(=O)c2ccc(Cl)c(Cl)c2)cc1-c1ccc(C(=O)Nc2ccncc2)cc1 [GSK1398460]	0	7	1	67	100	40	45	0	0	0
COc1cccc2c(-c3ccncc3)c(-c3ccc(F)cc3)nn12 [GW468513]	0	0	0	17	13	26	49	0	0	7
Nc1cccc(-c2ccc3c(N)n[nH]c3c2)c1 [GSK2193613]	0	10	0	46	0	82	87	0	89	3
CN(c1ccc2c(c1)nc(NCc1ccccc1)n2C)c1ccnc(Nc2ccc(CS(C)(=O)=O)cc2)n1.Cl [GW811603]	0	87	79	63	85	24	39	0	4	22
Cl.N#CCc1ccc(Nc2nccc(Nc3ccc(Oc4ccccc4)cc3)n2)cc1 [GW639905]	7	6	31	34	22	26	94.1	0	0	0
Cl.O=C(Nc1ccc(Oc2ccc3[nH]c(NC(=O)c4ccco4)nc3c2)cc1)Nc1cc(C(F)(F)F)ccc1F [GW683134]	0	0	92.6	50	96	15	54	0	0	0
